The values that follow come from the supplement of paper PMC6555819.

One assay has as its system PPARg:RXRa DBDmut IVT, anti-RXR (DBD mutation: RXRa K156A/R161A, NR concentration 270 nM, RXRa partner concentration 90 nM). As to the kind of experiment: PBM binding z-score (relative to random genomic background probes); higher = stronger binding; sequences stand for … in GC…GCGATTGACAGCGTAGAATGAAGG
In short, it runs like this:
(§1)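 On custom Agilent 4×180K arrays, double-stranded probes with 34-nt variable regions carried direct-repeat seeds, single-nucleotide variants, half-site ablations or random human genomic background. Ligand-free nuclear receptor dimers were applied for 1 h, and binding was read with antibodies against each partner (one per run). Binding z-scores come from regression-normalized fluorescence, with the random background probes as reference.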
Sequence TAGCCTAGGTCATTCAGGGGCCAGTCTAGAAAGC displayed a PBM binding z-score of 1.37.

With TCTCCTAGGTCAGTTGGTCAGCTAACGAGCTGCC, the PBM binding z-score amounted to 2.85.

Sequence ATCGAAAGGTCGTGAGGTGAGTGTACAGAAAGGC had a PBM binding z-score of 0.429.

Sequence CGTCAAAGTTCAAGGTAACGGAACAGAAAGCAGC registered a PBM binding z-score of 0.343.

Regarding ACTATTAGTTGAGACGAGGGCAAACGATAGGTTG, the PBM binding z-score is 0.0525.

For TCGAGTAGGTTAGGGGCTTTCAGAATGGCGTCGA, the PBM binding z-score is 2.03.

CGAGCTAGGTCAAGGACAGTGAATCTCCGCACGC gave a PBM binding z-score of 3.38.

For ATCTCTAGGTAAGAAGTTCAGTGAAAGAGAGGAC, the PBM binding z-score came to 1.18.

TTACCAAGGGGAGCTGAGGTCGTTGATCCAACTC registered a PBM binding z-score of 0.0938.

ACAGACAGTTGAGTGAAGGTAACTCAGCTGGACG showed a PBM binding z-score of -0.279.

In turn, TCTCGGAGGACACGTAAGGTCAGAGCTCGACATC displayed a PBM binding z-score of 1.32.

Take ATCTCTAGGTAACAAGTTAAGTGAAAGAGAGGAC: the PBM binding z-score worked out at 3.26.

Sequence CTCGAAAAGTCGTGCTCAGGTGAGTATACCAAAC came in with a PBM binding z-score of -0.109.

In turn, TGAATGAGGTTATAAGCTCAGGGAACGTTGCAAA came in with a PBM binding z-score of 1.28.

As to AGAATGAGGTTATAAAGATCAGGGAATTGCGGTC, the PBM binding z-score came to 2.13.

As to CAAACTAGGTCACCGGAAGGTCAACGTCCGCATG, the PBM binding z-score was found to be 8.78.

Take ATAGGTAGGTTAGCTGGGGTCATTCAGACTAGGC: the PBM binding z-score is 2.88.

With TCTATTAGTTGACTAGGGCAACCGAAACAGCGGA, the PBM binding z-score was 3.04.

A further assay has as its system PPARg:RXRa IVT, anti-PPARg (NR concentration 270 nM, RXRa partner concentration 90 nM). The description is as above. In short, it runs like this:
as §1
In the case of AAATGTAGGTTATCGGGTCATTCAGTTTGCGCAT, the PBM binding z-score was found to be 7.95.

In turn, TCTTGTAGATCAACAGGAGGTAAAGAAAGATCGA displayed a PBM binding z-score of 0.479.

In the case of CCTTACGGGTCACGAGGTTATGGCACGACGAGCG, the PBM binding z-score came to 5.37.

In turn, CCTCGGAGGACAGAAGATCAGAGCTGTCCGCTTT had a PBM binding z-score of -0.633.

TTACCAAGGCGAGCTGAGGTCGTTGATCCAACTC gave a PBM binding z-score of -0.00723.

TCTAGTAGATCAGCAGGTTAAGAAAGCTGGCCAA gave a PBM binding z-score of 0.125.

For GCGACTGGGGCATCAGCAGGTTACGATAACTTAA, the PBM binding z-score is 3.19.

For CGAACTAGGTCATCCAGGACAGTAAATACATTGA, the PBM binding z-score came to 8.2.

On to ACTATTAGTTGAGACGAAGGCAACCGATAGGTTG, for which the PBM binding z-score was -0.28.

Consider TCGAGTTGGTTAGTCGGGGCATTCAGCCAACATA, for which the PBM binding z-score turned out to be 0.172.

Consider TAGCCTAGGTCATTCAGGGGCCTGTATAGAAAGC, for which the PBM binding z-score was 2.65.

In turn, TAGCCAAGGTCATGGGCCAGTATACCACGCGAAC showed a PBM binding z-score of 3.66.

Take TCTAGTTGGGCACGGAGGTCACACACGACGGGTA: the PBM binding z-score came to 2.93.

ATCTCTAGGTAAAGTACAGTGAAAGATCGATAGA gave a PBM binding z-score of 2.03.

GTACCAAGATGAATAGGTCGTTGATGAGTAGGCG: the PBM binding z-score was -0.096.

In the case of CGAACTAGGTCCGAACAGGACAGTGAAGGATGAT, the PBM binding z-score amounted to 0.592.

Sequence CTCGAAAGGTCGTTCTCAGGTGAGTATACCAAAC yielded a PBM binding z-score of 1.61.

CAAACTAAGTCAAGGTCAAAGTCGGTTTGTGCCA yielded a PBM binding z-score of 3.35.

Turning to GTTGCTAGGTCAGGTTGGTCAGCTAACGGGTACG, the PBM binding z-score turned out to be 3.16.

The sequence CCAACGAGGGCATGAGTTGATAGCAAATGCCGAT gave a PBM binding z-score of 1.08.

Turning to TCTTGTAGATCGGCAGGTTAAGAAAGCTGGCCAA, the PBM binding z-score was 0.377.

The sequence TCGAGTAGGTTAGGGGCATTCAAAATGGCGTCGA came in with a PBM binding z-score of 1.45.

TAGCCTAGGTCATTCAGGGGCCAGTCTAGAAAGC came in with a PBM binding z-score of 2.68.

The sequence TCTCCTAGGTCAGTTGGTCAGCTAACGAGCTGCC had a PBM binding z-score of 3.32.

ATCGAAAGGTCGTGAGGTGAGTGTACAGAAAGGC registered a PBM binding z-score of 2.63.

As to CGTCAAAGTTCAAGGTAACGGAACAGAAAGCAGC, the PBM binding z-score stood at 2.24.

As for ACTATTAGTTGAGACGAGGGCAAACGATAGGTTG, the PBM binding z-score was found to be 0.456.

Sequence TCGAGTAGGTTAGGGGCTTTCAGAATGGCGTCGA had a PBM binding z-score of 1.11.

As for CGAGCTAGGTCAAGGACAGTGAATCTCCGCACGC, the PBM binding z-score was determined as 2.99.

Take ATCTCTAGGTAAGAAGTTCAGTGAAAGAGAGGAC: the PBM binding z-score was 1.29.

On to TTACCAAGGGGAGCTGAGGTCGTTGATCCAACTC, for which the PBM binding z-score came out at 0.219.

For ACAGACAGTTGAGTGAAGGTAACTCAGCTGGACG, the PBM binding z-score came to 0.038.

Regarding TCTCGGAGGACACGTAAGGTCAGAGCTCGACATC, the PBM binding z-score was determined as 0.521.

Sequence ATCTCTAGGTAACAAGTTAAGTGAAAGAGAGGAC registered a PBM binding z-score of 2.85.

CTCGAAAAGTCGTGCTCAGGTGAGTATACCAAAC returned a PBM binding z-score of 0.391.

Take TGAATGAGGTTATAAGCTCAGGGAACGTTGCAAA: the PBM binding z-score came to 1.28.

The sequence AGAATGAGGTTATAAAGATCAGGGAATTGCGGTC gave a PBM binding z-score of 2.04.

In turn, CAAACTAGGTCACCGGAAGGTCAACGTCCGCATG registered a PBM binding z-score of 8.78.

As to ATAGGTAGGTTAGCTGGGGTCATTCAGACTAGGC, the PBM binding z-score was 2.9.

In turn, TCTATTAGTTGACTAGGGCAACCGAAACAGCGGA showed a PBM binding z-score of 3.38.

A further assay deals with PPARg DBDmut:RXRa IVT, anti-PPARg (DBD mutation: PPARg1 K132A/R137A, NR concentration 270 nM, RXRa partner concentration 90 nM). Described as above. In short, it runs like this:
as §1
With AAATGTAGGTTATCGGGTCATTCAGTTTGCGCAT, the PBM binding z-score was determined as 2.76.

In turn, TCTTGTAGATCAACAGGAGGTAAAGAAAGATCGA gave a PBM binding z-score of 0.613.

CCTTACGGGTCACGAGGTTATGGCACGACGAGCG: the PBM binding z-score came to 1.26.

CCTCGGAGGACAGAAGATCAGAGCTGTCCGCTTT: the PBM binding z-score is -2.13.

For TTACCAAGGCGAGCTGAGGTCGTTGATCCAACTC, the PBM binding z-score is -0.484.

TCTAGTAGATCAGCAGGTTAAGAAAGCTGGCCAA gave a PBM binding z-score of -0.189.

For GCGACTGGGGCATCAGCAGGTTACGATAACTTAA, the PBM binding z-score is -0.586.

Sequence CGAACTAGGTCATCCAGGACAGTAAATACATTGA returned a PBM binding z-score of 3.

Regarding ACTATTAGTTGAGACGAAGGCAACCGATAGGTTG, the PBM binding z-score came to 1.16.

In turn, TCGAGTTGGTTAGTCGGGGCATTCAGCCAACATA gave a PBM binding z-score of -0.755.

TAGCCTAGGTCATTCAGGGGCCTGTATAGAAAGC: the PBM binding z-score is -0.0905.

TAGCCAAGGTCATGGGCCAGTATACCACGCGAAC gave a PBM binding z-score of 0.971.

TCTAGTTGGGCACGGAGGTCACACACGACGGGTA yielded a PBM binding z-score of 1.02.

The sequence ATCTCTAGGTAAAGTACAGTGAAAGATCGATAGA returned a PBM binding z-score of 1.17.

For GTACCAAGATGAATAGGTCGTTGATGAGTAGGCG, the PBM binding z-score was -0.257.

Regarding CGAACTAGGTCCGAACAGGACAGTGAAGGATGAT, the PBM binding z-score is -1.02.

In turn, CTCGAAAGGTCGTTCTCAGGTGAGTATACCAAAC registered a PBM binding z-score of 0.926.

In turn, CAAACTAAGTCAAGGTCAAAGTCGGTTTGTGCCA showed a PBM binding z-score of 0.787.

Sequence GTTGCTAGGTCAGGTTGGTCAGCTAACGGGTACG displayed a PBM binding z-score of 0.283.

For CCAACGAGGGCATGAGTTGATAGCAAATGCCGAT, the PBM binding z-score is -0.303.

On to TCTTGTAGATCGGCAGGTTAAGAAAGCTGGCCAA, for which the PBM binding z-score is -0.018.

The sequence TCGAGTAGGTTAGGGGCATTCAAAATGGCGTCGA registered a PBM binding z-score of -0.544.

On to TAGCCTAGGTCATTCAGGGGCCAGTCTAGAAAGC, for which the PBM binding z-score came out at 0.235.

TCTCCTAGGTCAGTTGGTCAGCTAACGAGCTGCC yielded a PBM binding z-score of 1.43.

The sequence ATCGAAAGGTCGTGAGGTGAGTGTACAGAAAGGC gave a PBM binding z-score of 1.08.

For the sequence CGTCAAAGTTCAAGGTAACGGAACAGAAAGCAGC, the PBM binding z-score was determined as 0.485.

The sequence ACTATTAGTTGAGACGAGGGCAAACGATAGGTTG showed a PBM binding z-score of 1.03.

TCGAGTAGGTTAGGGGCTTTCAGAATGGCGTCGA registered a PBM binding z-score of -0.958.

CGAGCTAGGTCAAGGACAGTGAATCTCCGCACGC returned a PBM binding z-score of -0.96.

ATCTCTAGGTAAGAAGTTCAGTGAAAGAGAGGAC displayed a PBM binding z-score of 0.696.

In turn, TTACCAAGGGGAGCTGAGGTCGTTGATCCAACTC gave a PBM binding z-score of -0.939.

Sequence ACAGACAGTTGAGTGAAGGTAACTCAGCTGGACG displayed a PBM binding z-score of -0.108.

Regarding TCTCGGAGGACACGTAAGGTCAGAGCTCGACATC, the PBM binding z-score turned out to be 0.00634.

Consider ATCTCTAGGTAACAAGTTAAGTGAAAGAGAGGAC, for which the PBM binding z-score is 1.87.

For the sequence CTCGAAAAGTCGTGCTCAGGTGAGTATACCAAAC, the PBM binding z-score was 0.0169.

In turn, TGAATGAGGTTATAAGCTCAGGGAACGTTGCAAA displayed a PBM binding z-score of 0.166.

AGAATGAGGTTATAAAGATCAGGGAATTGCGGTC had a PBM binding z-score of 0.947.

As to CAAACTAGGTCACCGGAAGGTCAACGTCCGCATG, the PBM binding z-score is 2.66.

With ATAGGTAGGTTAGCTGGGGTCATTCAGACTAGGC, the PBM binding z-score was found to be 1.18.

The sequence TCTATTAGTTGACTAGGGCAACCGAAACAGCGGA came in with a PBM binding z-score of 0.37.
